Columns and labels:
Experiment in all cases: DAPPL (digital affinity profiling via proximity ligation, sequencing); 10 mM Tris-HCl pH 7.5, 50 mM NaCl, 1 mM DTT, 4% glycerol, room temperature, 30 min; GST-TFs on glutathione beads, 16-mer random dsDNA library, 0.1% formaldehyde crosslink after washing; high values mean tight binding
Details in all cases: protein: recombinant; tags: N-terminal GST; dsDNA, one strand shown
ERF = target: T1, ERF (Homo sapiens, UniProt P50548 1-548)
T1 sequence: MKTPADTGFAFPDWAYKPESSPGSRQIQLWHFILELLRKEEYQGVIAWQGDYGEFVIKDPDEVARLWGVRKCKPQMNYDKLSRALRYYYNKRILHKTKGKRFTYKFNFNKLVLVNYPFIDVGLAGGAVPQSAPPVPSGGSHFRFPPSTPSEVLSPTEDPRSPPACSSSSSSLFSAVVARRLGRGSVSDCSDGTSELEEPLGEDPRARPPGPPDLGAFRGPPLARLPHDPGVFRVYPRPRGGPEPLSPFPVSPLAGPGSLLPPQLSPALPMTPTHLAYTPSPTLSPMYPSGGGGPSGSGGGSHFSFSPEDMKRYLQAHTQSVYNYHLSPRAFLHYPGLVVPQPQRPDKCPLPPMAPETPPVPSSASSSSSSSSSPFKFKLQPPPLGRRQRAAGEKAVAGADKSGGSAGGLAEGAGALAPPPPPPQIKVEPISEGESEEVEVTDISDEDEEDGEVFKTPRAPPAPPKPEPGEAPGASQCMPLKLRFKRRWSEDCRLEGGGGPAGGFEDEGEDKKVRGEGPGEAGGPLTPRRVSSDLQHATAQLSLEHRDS
In short: (§1)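 Sequencing on an Illumina NextSeq500 followed washing, crosslinking with 0.1% formaldehyde, proximity ligation (BsaI/T4 ligase, 1 h, 37 °C) and PCR amplification of pools that had been incubated for 30 min at room temperature with 200 nmole of a random double-stranded 16-mer DNA library in Tris/NaCl/DTT/glycerol buffer. Each pool held DNA-barcoded human transcription factors, expressed in yeast as GST fusions and captured on glutathione beads, plus a tag-only sample. Binding signal is a hexamer's read frequency for a factor divided by its frequency in the tag-only sample.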

ETV3L = target: T2, ETV3L (Homo sapiens, UniProt Q6ZN32 1-361)
T2 sequence: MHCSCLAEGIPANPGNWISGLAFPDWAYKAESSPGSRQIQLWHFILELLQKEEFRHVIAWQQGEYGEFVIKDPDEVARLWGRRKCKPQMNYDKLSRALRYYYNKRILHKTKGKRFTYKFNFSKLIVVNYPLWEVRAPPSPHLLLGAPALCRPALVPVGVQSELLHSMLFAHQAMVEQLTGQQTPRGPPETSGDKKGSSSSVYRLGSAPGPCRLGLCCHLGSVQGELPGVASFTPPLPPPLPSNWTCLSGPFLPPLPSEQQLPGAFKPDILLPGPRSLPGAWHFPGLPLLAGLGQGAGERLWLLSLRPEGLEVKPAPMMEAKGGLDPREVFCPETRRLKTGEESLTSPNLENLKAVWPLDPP
In short: as §1

ETS2 = target: T3, ETS2 (Homo sapiens, UniProt P15036 1-469)
T3 sequence: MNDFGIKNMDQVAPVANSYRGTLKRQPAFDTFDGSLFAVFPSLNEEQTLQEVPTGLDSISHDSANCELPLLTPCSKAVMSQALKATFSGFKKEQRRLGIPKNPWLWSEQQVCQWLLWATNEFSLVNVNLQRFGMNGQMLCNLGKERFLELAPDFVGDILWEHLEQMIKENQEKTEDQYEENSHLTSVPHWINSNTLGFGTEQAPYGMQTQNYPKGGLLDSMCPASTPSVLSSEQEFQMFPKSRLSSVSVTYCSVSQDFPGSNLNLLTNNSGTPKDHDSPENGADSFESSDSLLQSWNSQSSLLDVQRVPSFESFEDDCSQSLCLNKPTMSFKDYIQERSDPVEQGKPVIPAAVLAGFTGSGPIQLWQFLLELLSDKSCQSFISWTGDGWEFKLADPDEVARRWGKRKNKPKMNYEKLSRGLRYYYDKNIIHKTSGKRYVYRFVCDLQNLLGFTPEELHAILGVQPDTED
In short: as §1

SPDEF = target: T4, SPDEF (Homo sapiens, UniProt O95238 1-335)
T4 sequence: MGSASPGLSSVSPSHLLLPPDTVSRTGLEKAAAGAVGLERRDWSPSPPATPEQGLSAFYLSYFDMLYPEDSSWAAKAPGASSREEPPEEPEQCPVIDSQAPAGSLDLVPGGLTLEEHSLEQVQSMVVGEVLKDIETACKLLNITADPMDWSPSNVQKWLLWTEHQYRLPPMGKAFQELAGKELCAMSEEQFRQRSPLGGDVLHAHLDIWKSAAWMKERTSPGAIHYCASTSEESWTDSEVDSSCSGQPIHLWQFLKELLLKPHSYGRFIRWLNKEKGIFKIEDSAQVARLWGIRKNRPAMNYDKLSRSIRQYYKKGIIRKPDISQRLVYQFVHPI
In short: as §1

ETV7 = target: T5, ETV7 (Homo sapiens, UniProt Q9Y603 1-341)
T5 sequence: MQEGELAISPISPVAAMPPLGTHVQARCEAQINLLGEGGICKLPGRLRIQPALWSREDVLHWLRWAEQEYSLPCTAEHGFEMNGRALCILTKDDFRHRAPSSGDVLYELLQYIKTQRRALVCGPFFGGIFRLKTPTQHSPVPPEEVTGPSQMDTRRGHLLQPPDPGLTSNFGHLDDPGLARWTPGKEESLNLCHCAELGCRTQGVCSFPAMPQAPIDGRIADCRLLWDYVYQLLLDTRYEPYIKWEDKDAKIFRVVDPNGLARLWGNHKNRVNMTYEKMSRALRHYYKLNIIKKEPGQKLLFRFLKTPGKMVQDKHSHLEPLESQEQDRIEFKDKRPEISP
In short: as §1

ELF5 = target: T6, ELF5 (Homo sapiens, UniProt Q9UKW6-2 1-255)
T6 sequence: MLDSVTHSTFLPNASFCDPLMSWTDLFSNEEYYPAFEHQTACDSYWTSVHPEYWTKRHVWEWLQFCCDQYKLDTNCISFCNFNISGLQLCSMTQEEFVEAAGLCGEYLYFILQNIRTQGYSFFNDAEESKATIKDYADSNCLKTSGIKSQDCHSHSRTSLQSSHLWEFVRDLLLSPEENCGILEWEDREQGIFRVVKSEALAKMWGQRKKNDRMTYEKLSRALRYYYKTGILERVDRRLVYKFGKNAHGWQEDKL
In short: as §1

ETV3 = target: T7, ETV3 (Homo sapiens, UniProt P41162-2 1-143)
T7 sequence: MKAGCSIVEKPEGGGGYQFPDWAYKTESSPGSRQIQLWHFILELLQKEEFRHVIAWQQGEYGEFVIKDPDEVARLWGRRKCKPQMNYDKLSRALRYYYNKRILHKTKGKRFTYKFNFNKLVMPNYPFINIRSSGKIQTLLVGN
In short: as §1

ETV6 = ETV6 (Homo sapiens, UniProt P41212 1-452)
In short: as §1

Chain of ETV6 (P41212 whole entry): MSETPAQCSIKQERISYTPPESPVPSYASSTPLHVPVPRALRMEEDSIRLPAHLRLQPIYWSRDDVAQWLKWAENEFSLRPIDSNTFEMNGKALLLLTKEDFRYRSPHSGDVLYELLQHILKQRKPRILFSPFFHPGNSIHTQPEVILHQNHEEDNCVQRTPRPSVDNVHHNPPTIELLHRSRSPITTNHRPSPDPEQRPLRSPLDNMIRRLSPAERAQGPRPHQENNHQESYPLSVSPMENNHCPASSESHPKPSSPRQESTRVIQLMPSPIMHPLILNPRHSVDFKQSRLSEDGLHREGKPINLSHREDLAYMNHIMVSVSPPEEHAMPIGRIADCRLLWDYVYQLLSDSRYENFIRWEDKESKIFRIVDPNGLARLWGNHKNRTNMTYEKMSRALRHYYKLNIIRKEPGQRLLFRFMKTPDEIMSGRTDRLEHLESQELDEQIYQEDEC

Row | Sequence | binding signal (ERF) | binding signal (ETV3L) | binding signal (ETS2) | binding signal (SPDEF) | binding signal (ETV7) | binding signal (ELF5) | binding signal (ETV3) | binding signal (ETV6)
1 | CGACAT | 1.34 fold enrichment (6-mer frequency, TF over GST control) | 1.22 fold enrichment (6-mer frequency, TF over GST control) | 1.32 fold enrichment (6-mer frequency, TF over GST control) | 1.4 fold enrichment (6-mer frequency, TF over GST control) | 1.23 fold enrichment (6-mer frequency, TF over GST control) | 1.33 fold enrichment (6-mer frequency, TF over GST control) | 1.37 fold enrichment (6-mer frequency, TF over GST control) | 1.42 fold enrichment (6-mer frequency, TF over GST control)
2 | CAACCC | 1.22 fold enrichment (6-mer frequency, TF over GST control) | 1.25 fold enrichment (6-mer frequency, TF over GST control) | 1.28 fold enrichment (6-mer frequency, TF over GST control) | 1.2 fold enrichment (6-mer frequency, TF over GST control) | 1.15 fold enrichment (6-mer frequency, TF over GST control) | 1.2 fold enrichment (6-mer frequency, TF over GST control) | 1.27 fold enrichment (6-mer frequency, TF over GST control) | 1.22 fold enrichment (6-mer frequency, TF over GST control)
3 | TACCGC | 1.1 fold enrichment (6-mer frequency, TF over GST control) | 1.14 fold enrichment (6-mer frequency, TF over GST control) | 1.05 fold enrichment (6-mer frequency, TF over GST control) | 1.17 fold enrichment (6-mer frequency, TF over GST control) | 1.13 fold enrichment (6-mer frequency, TF over GST control) | 1.08 fold enrichment (6-mer frequency, TF over GST control) | 1.12 fold enrichment (6-mer frequency, TF over GST control) | 1.04 fold enrichment (6-mer frequency, TF over GST control)
4 | TGCCTA | 1.09 fold enrichment (6-mer frequency, TF over GST control) | 1.16 fold enrichment (6-mer frequency, TF over GST control) | 1.16 fold enrichment (6-mer frequency, TF over GST control) | 1.03 fold enrichment (6-mer frequency, TF over GST control) | 1.01 fold enrichment (6-mer frequency, TF over GST control) | 1 fold enrichment (6-mer frequency, TF over GST control) | 1.07 fold enrichment (6-mer frequency, TF over GST control) | 1.07 fold enrichment (6-mer frequency, TF over GST control)
5 | TCTAAC | 1.22 fold enrichment (6-mer frequency, TF over GST control) | 1.19 fold enrichment (6-mer frequency, TF over GST control) | 1.19 fold enrichment (6-mer frequency, TF over GST control) | 1.14 fold enrichment (6-mer frequency, TF over GST control) | 1.29 fold enrichment (6-mer frequency, TF over GST control) | 1.15 fold enrichment (6-mer frequency, TF over GST control) | 1.18 fold enrichment (6-mer frequency, TF over GST control) | 1.22 fold enrichment (6-mer frequency, TF over GST control)
6 | GCCCGC | 1.11 fold enrichment (6-mer frequency, TF over GST control) | 1.09 fold enrichment (6-mer frequency, TF over GST control) | 1.02 fold enrichment (6-mer frequency, TF over GST control) | 1.04 fold enrichment (6-mer frequency, TF over GST control) | 1.13 fold enrichment (6-mer frequency, TF over GST control) | 1.1 fold enrichment (6-mer frequency, TF over GST control) | 1.16 fold enrichment (6-mer frequency, TF over GST control) | 1.07 fold enrichment (6-mer frequency, TF over GST control)
7 | CGAAAG | 1.11 fold enrichment (6-mer frequency, TF over GST control) | 1.05 fold enrichment (6-mer frequency, TF over GST control) | 1.11 fold enrichment (6-mer frequency, TF over GST control) | 1.07 fold enrichment (6-mer frequency, TF over GST control) | 1.19 fold enrichment (6-mer frequency, TF over GST control) | 1 fold enrichment (6-mer frequency, TF over GST control) | 1.02 fold enrichment (6-mer frequency, TF over GST control) | 1.02 fold enrichment (6-mer frequency, TF over GST control)

— publication PMC7862700, “An all-to-all approach to the identification of sequence-specific readers for epigenetic DNA modifications on cytosine”
